IDE exosite FP = displaces the probe from the exo-site of human IDE; AID 1259349; 17,000 tested, 6.3% active; z-score at 20 µM; P14735; purified IDE, FL-6b probe fluorescence polarization; hits give low values;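 active = z-score of -3 or lower, meaning strong loss of probe binding signal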;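 also: His-tagged human IDE residues 42-1019 made in E. coli with 30 nM FL-6b probe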
Target sequence (P14735 42-1019 limits assumed): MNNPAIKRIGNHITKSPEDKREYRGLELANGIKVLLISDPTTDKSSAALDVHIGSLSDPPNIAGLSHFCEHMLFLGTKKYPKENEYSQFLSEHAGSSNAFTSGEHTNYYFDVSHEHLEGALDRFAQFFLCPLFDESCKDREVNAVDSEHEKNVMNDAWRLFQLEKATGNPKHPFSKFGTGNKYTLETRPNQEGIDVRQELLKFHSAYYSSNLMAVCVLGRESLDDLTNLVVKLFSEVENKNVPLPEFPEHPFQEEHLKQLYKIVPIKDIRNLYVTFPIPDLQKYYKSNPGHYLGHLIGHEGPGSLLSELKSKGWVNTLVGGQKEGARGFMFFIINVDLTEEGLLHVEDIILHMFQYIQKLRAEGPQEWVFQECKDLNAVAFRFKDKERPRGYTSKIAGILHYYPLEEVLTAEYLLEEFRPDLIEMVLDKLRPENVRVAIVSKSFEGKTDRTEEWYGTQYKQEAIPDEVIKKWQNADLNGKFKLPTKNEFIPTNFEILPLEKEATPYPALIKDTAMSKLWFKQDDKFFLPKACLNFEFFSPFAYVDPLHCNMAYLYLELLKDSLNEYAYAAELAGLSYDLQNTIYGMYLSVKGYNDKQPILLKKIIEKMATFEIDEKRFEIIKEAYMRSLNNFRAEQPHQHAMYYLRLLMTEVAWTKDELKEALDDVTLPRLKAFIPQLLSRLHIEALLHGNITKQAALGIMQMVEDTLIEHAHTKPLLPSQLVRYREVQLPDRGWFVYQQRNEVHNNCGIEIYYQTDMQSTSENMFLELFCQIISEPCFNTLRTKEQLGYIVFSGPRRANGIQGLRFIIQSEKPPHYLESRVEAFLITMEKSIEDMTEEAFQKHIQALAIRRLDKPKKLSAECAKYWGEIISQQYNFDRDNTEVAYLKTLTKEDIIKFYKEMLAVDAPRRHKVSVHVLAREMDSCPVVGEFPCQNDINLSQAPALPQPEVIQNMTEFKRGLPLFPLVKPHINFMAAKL
Numbers stand for hits; n = inactive. The entries come from a sample that favours hits as a whole.

SMILES	IDE exosite FP
CS(=O)(=O)N1CC(=O)N2[C@H](CO)[C@H](c3ccc(C#Cc4ccccc4)cc3)[C@@H]2C1	-5.4
Cc1cccc(-c2ccc([C@H]3[C@@H](CO)N4CCCCN(C(=O)c5ccncc5)C[C@@H]34)cc2)c1	n
O=C(c1cccc(F)c1)N1CC(=O)N2[C@H](CO)[C@@H](c3ccc(-c4ccccc4)cc3)[C@@H]2C1	n
O=C(c1ccccc1F)N1CC(=O)N2[C@H](C1)[C@@H](c1ccc(-c3ccccc3)cc1)[C@@H]2CO	-3.2
O=C(C1CC1)N1CC[C@@H]2[C@H]1c1cc(Br)ccc1N[C@@H]2CO	n
COc1ccccc1-c1ccc2c(c1)O[C@@H](CN(C)CC1CCOCC1)[C@H](C)CN([C@H](C)CO)S2(=O)=O	n
COc1ccc(C#Cc2ccc([C@@H]3[C@@H](CO)N4C(=O)CN(C(=O)c5cccnc5)C[C@H]34)cc2)cc1	n
CO[C@@H]1CN(C)C(=O)c2cc(NC(=O)c3cnccn3)ccc2OC[C@H](C)NC[C@H]1C	n
CO[C@@H]1CN(C)C(=O)c2cc(NC(=O)Nc3cc(F)ccc3F)ccc2OC[C@@H](C)NC[C@H]1C	n
O=C(c1ccc(F)cc1)N1CC(=O)N2[C@H](C1)[C@H](c1ccc(/C=C/c3ccccc3)cc1)[C@@H]2CO	n
Cc1cccc(-c2ccc([C@H]3[C@H](CO)N4CCCCN(C(=O)NC(C)C)C[C@@H]34)cc2)c1	-13.7
COCC#Cc1ccc([C@@H]2[C@@H](CO)N3CCCCN(S(=O)(=O)c4ccccc4C)C[C@H]23)cc1	n
COC(=O)c1ccc(CN2CC(=O)N3[C@H](CO)[C@@H](c4ccc(-c5ccc(OC)cc5)cc4)[C@H]3C2)cc1	n
CN(C)C(=O)c1ccc(-c2ccc([C@H]3[C@@H](CO)N4CCCCN(C(=O)C5CC5)C[C@H]34)cc2)cc1	n
CCN(C[C@@H]1[C@@H](c2ccccc2)[C@H](CO)N1C(C)=O)C(=O)c1cccc(F)c1	n
CCCN1C[C@H](C)[C@@H](OC)CN(C)C(=O)c2cc(NS(=O)(=O)c3ccccc3)ccc2OC[C@H]1C	n
COc1ccccc1-c1cn(CC[C@H]2CC[C@@H](NC(=O)C3CCCCC3)[C@H](CO)O2)nn1	n
CS(=O)(=O)N1[C@@H]2CNC[C@H]1C2c1ccc(-c2ccccc2)cc1 (some centres not stated)	n
O=C(c1cnccn1)N1CC(=O)N2[C@@H](CO)[C@H](c3ccc(C4=CCCCC4)cc3)[C@@H]2C1	n
CCCC#Cc1ccc([C@@H]2[C@@H](CO)N3C(=O)CN(C(=O)Nc4cc(F)ccc4F)C[C@@H]23)cc1	n
O=C(NC1CCCC1)N1CCCCN2[C@H](CO)[C@@H](c3ccc(-c4ccccc4)cc3)[C@H]2C1	n
Cc1cccc(-c2ccc([C@@H]3[C@H]4CN(C(=O)c5cccnc5)CCCCN4[C@H]3CO)cc2)c1	-15
CCCNC(=O)N1CC(=O)N2[C@H](CO)[C@H](c3ccc(C#Cc4ccccc4)cc3)[C@H]2C1	n
CC(C)NC(=O)N1CCCCN2[C@H](CO)[C@@H](c3ccc(C#Cc4ccccc4)cc3)[C@@H]2C1	-7.5
O=C(c1ccc2c(c1)OCO2)N1CC[C@@H]2[C@H]1c1cc(C#Cc3ccccc3)ccc1N[C@@H]2CO	n
SMILES	IDE exosite FP
COc1ccc(-c2ccc([C@@H]3[C@H](CO)N4C(=O)CN(C(=O)NC(C)C)C[C@@H]34)cc2)cc1	n
O=C(Nc1ccccc1F)N1CCCCN2[C@H](CO)[C@@H](c3ccc(C#Cc4cccnc4)cc3)[C@H]2C1	n
CCS(=O)(=O)N1CC2(C1)CN(S(=O)(=O)c1cn(C)cn1)[C@H](CO)c1[nH]c3cc(OC)ccc3c12	n
CC(=O)NC[C@H]1[C@@H](c2ccc(-c3cccnc3)cc2)[C@@H](CO)N1C(=O)C1CCC1	n
N#C[C@H]1N[C@@H](CO)[C@H]1c1ccc(C2=CCCC2)cc1	n
CN1CCCCN2[C@@H](CO)[C@@H](c3ccc(C#CC4(O)CCCC4)cc3)[C@@H]2C1	n
CN(C)C(=O)C[C@H]1C=C[C@H](NC(=O)c2ccc(F)cc2)[C@@H](CO)O1	n
CCS(=O)(=O)Nc1ccc2c(c1)C(=O)N(C)[C@@H]1CC[C@@H](CC(=O)N3CCN(C)CC3)O[C@H]1CO2	n
O=C(Nc1ccc2c(c1)[C@@H]1C[C@@H](CC(=O)N3CCOCC3)O[C@H](CO)[C@@H]1O2)Nc1ccccc1F	n
COc1cccc(CN2CC3(CCN(S(C)(=O)=O)CC3)c3c(n(C)c4cc(OC)ccc34)[C@@H]2CO)c1	n
O=C(Nc1ccccc1F)N1CC(=O)N2[C@H](C1)[C@H](c1ccc(C#Cc3ccccc3)cc1)[C@@H]2CO	-4.1
Cc1ccc(-c2ccc([C@H]3[C@@H](CO)N4CCCCN(C(=O)Nc5ccccc5)C[C@@H]34)cc2)cc1	n
C/C=C/c1ccc(C2[C@@H]3CN(C(=O)CN4CCOCC4)C[C@H]2N3)cc1 (some centres not stated)	n
C[C@H](CO)N1C[C@H](C)[C@@H](CN(C)C(=O)NC2CCCC2)OCc2cnnn2CCCC1=O	n
Cc1ccccc1-c1ccc([C@@H]2[C@@H](CO)N3CCCCN(C(=O)c4cccnc4)C[C@@H]23)cc1	-7.98
COCC(=O)N1[C@H](C#N)[C@H](c2ccc(C#Cc3ccccc3F)cc2)[C@H]1CO	n
COc1ccccc1C#Cc1ccc([C@@H]2[C@H](CO)N3CCCCN(C(=O)C4CCC4)C[C@@H]23)cc1	-11
O=C(NC1CCCC1)N1CCCCN2[C@H](CO)[C@@H](c3ccc(/C=C/c4ccccc4)cc3)[C@H]2C1	-4.25
O=C(CN1CCOCC1)N1CC(=O)N2[C@H](CO)[C@@H](c3ccc(/C=C/c4ccccc4)cc3)[C@H]2C1	-5.99
CN(C[C@H]1[C@H](c2ccccc2)[C@@H](CO)N1Cc1ccccn1)S(C)(=O)=O	n
C[C@H]1CC=CC[C@@H](c2cccc(Cl)c2)NC(=O)[C@H](Cc2ccccc2)N(C)C(=O)c2ccccc2O1 (mixture of isomers)	n
CN(C)C(=O)c1cccc(-c2ccc([C@H]3[C@H]4CN(C(=O)CC5CC5)CC(=O)N4[C@H]3CO)cc2)c1	n
N#C[C@@H]1N[C@@H](CO)[C@@H]1c1ccc(-c2ccccc2F)cc1	n
CC(=O)N1CCCCN2[C@H](C1)[C@H](c1ccc(C#Cc3ccccc3F)cc1)[C@@H]2CO	-4.72
CS(=O)(=O)N1CC(=O)N2[C@@H](CO)[C@H](c3ccc(C#Cc4ccc(F)cc4)cc3)[C@@H]2C1	n
SMILES	IDE exosite FP
N#C[C@H]1[C@H](c2ccc(-c3cccc(F)c3)cc2)[C@@H](CO)N1C(=O)CN1CCOCC1	n
CCC(=O)N1CC(=O)N2[C@H](C1)[C@@H](c1ccc(C#Cc3cccc(OC)c3)cc1)[C@@H]2CO	-6.54
CCCNC(=O)N1CC(=O)N2[C@H](CO)[C@H](c3ccc(C#Cc4cccc(F)c4)cc3)[C@H]2C1	n
O=C(NC1CCCC1)N1CCCCN2[C@H](CO)[C@H](c3ccc(-c4ccccc4)cc3)[C@H]2C1	-5
O=C(C[C@H]1CC[C@H]2[C@@H](COC[C@H](O)CN2CC2CCOCC2)O1)NCC1CCCCC1	n
COc1ccc2c3c(n(C)c2c1)[C@H](CO)N(C(=O)CN(C)C)CC31CN(Cc2nccs2)C1	n
CS(=O)(=O)N1CC(=O)N2[C@H](C1)[C@H](c1ccc(C#Cc3ccc(F)cc3)cc1)[C@@H]2CO	n
CCC(=O)N1C[C@@H](C)[C@@H](OC)CN(C)C(=O)c2ccc(NC(=O)CC(F)(F)F)cc2OC[C@H]1C	n
